Bioassay records from PubChem BioAssay.
Autophagy HCS = alters autophagy in cells; hit rate 0.98% among 190,000; calls only at 10 µM (by protocol); AID 463193; MEF GFP-LC3 puncta imaging; test concentration mostly 10 µM;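 active = percentage of spot-positive cells more than 3 SD above its plate mean, without a fluorescence outlier flag or 80% toxicity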;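 also: spot-positive cell cutoff set from DMSO-treated cells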
Ins promoter up = MIN6 insulin promoter up-regulation. MIN6 insulin promoter-GFP reporter, high-content imaging; hits give high values. z-score at 5 µM. hit rate 0.3% among 190,000;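 active = z-score above 3 at 5 µM with at least 500 cells counted in the well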
Redox H2O2 prof = compounds producing H2O2 with reducing agent – biochemical, NIH compound library profiling, artefact control for MLSCN library redox annotation, primary screen; DTT-dependent redox cycling H2O2, phenol red/HRP absorbance; 100% = 100 µM peroxide control, 0% = buffer; hit rate 0.03% among 200,000; activation, % at 10 µM; AID 878;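 active = activation of at least 50% relative to the plate's high and low controls in the primary single-dose screen; inactive = activation below 50%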;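 also: compound incubated with DTT at 0.8 mM final as the reducing agent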
Efa HMGR inh = inhibitors of class II HMG-CoA reductase from Enterococcus faecalis; purified E. faecalis HMGR, NADPH absorbance 340 nm kinetic; inhibition, % at 10 µM; hit rate 0.41% among 190,000; AID 1066;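 active = inhibition above a set limit, the median over all tested compounds plus 3 SD, cut at about 9.5% in these data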;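 also: enzyme runs in reverse so mevalonate oxidation gives rising NADPH absorbance; 0% = complete reaction with DMSO and 100% = background rate lacking mevalonate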
p47phox inh = blocks human p47phox regulatory protein of NADPH oxidases | hit rate 0.53% among 220,000 | p47phox/p22phox peptide binding, fluorescence polarization, 2 h | inhibition, % at 24.7 µM | AID 1274;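 active = inhibition above about 30%, limit read from the data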;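 also: 0% = p47phox with labelled peptide and 100% = labelled peptide alone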
Target sequence (P14598 whole entry, looked up): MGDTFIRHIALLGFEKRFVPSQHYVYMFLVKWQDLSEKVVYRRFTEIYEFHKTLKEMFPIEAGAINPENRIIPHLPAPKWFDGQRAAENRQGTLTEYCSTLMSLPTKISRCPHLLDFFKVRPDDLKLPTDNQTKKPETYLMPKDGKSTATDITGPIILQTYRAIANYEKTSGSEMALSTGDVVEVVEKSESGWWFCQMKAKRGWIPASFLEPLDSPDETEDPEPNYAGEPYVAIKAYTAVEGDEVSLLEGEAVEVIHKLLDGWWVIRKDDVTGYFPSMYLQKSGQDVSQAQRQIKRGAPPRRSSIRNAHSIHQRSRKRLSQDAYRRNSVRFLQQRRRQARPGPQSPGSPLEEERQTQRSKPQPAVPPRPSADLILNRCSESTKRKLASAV
Arbovirus anti = arbovirus infection inhibition. inhibition, % at 10 µM. arbovirus infection cell-based antiviral screen. hit rate 0.37% among 200,000; in the data active = inhibition above about 30%
The depositor's hits bear a star. Only some compounds are listed: those with a hit (about 2.2% of all), similar ones and a draw of the others.

For CCCCN(C)CCNC(=O)c1nn(-c2ccc(OC)cc2)c(=O)c2c1c1ccccc1n2C the results were Autophagy HCS active, Redox H2O2 prof 0, Efa HMGR inh -9, p47phox inh 0 and Arbovirus anti -7.
Screening COCCNC(=O)C(c1ccccc1C)N(C(=O)Cn1nnc2ccccc21)c1cccnc1 (centres undefined) returned Autophagy HCS inactive, Ins promoter up 0.27, Redox H2O2 prof 0, Efa HMGR inh 15*, p47phox inh -15 and Arbovirus anti -3.
`CCN(C)c1ccc(/C=N\n2nnnc2N)cc1` gave Autophagy HCS active, Ins promoter up 0.02, Redox H2O2 prof 2, Efa HMGR inh -6, p47phox inh -6 and Arbovirus anti -19.
`CN(Cc1nc(-c2cnccn2)no1)C1CC(C)(C)NC(C)(C)C1` gave Autophagy HCS inactive, Ins promoter up 0.44, Redox H2O2 prof 0, Efa HMGR inh 18*, p47phox inh -4 and Arbovirus anti -1.
For O=C(CC1SCCNC1=O)Nc1ccc(F)c(Cl)c1 (centres undefined) the results were Autophagy HCS inactive, Ins promoter up 0.13, Redox H2O2 prof 7, Efa HMGR inh 16*, p47phox inh -11 and Arbovirus anti 0.
CC1(C)CCN(Cc2ccccc2)C1CC#N (centres undefined) was read as Autophagy HCS inactive, Ins promoter up 1.4, Redox H2O2 prof 0, Efa HMGR inh -8, p47phox inh -1 and Arbovirus anti 5.
For COC(=O)c1ccc(NC(=O)Cn2c(-c3nonc3N)nc3ccccc32)cc1 the results were Autophagy HCS inactive, Ins promoter up 1.5, Redox H2O2 prof 0, Efa HMGR inh 1, p47phox inh -3 and Arbovirus anti -11.
CC1CCCC(C)N1C(=O)CSc1nnc(-c2cccs2)o1 (centres undefined) was read as Autophagy HCS inactive, Ins promoter up 3.5*, Redox H2O2 prof 2, Efa HMGR inh -1, p47phox inh -2 and Arbovirus anti 3.
Screening COc1ccc(Cn2c(C)c(C)c(C#N)c2NC(=O)Nc2ccccc2)cc1 returned Autophagy HCS inactive, Ins promoter up 0.4, Redox H2O2 prof -4, Efa HMGR inh 4, p47phox inh -44 and Arbovirus anti 7.
`CC(=O)N1CCN(c2ccc(NC(=O)c3ccc4c(c3)OCCO4)cc2)CC1` gave Autophagy HCS inactive, Ins promoter up 0.15, Redox H2O2 prof 1, Efa HMGR inh -1, p47phox inh 8 and Arbovirus anti 2.
COC(=O)C(CC(=O)c1ccc(Cl)cc1)c1ccc(C(C)C)cc1 (centres undefined) was read as Autophagy HCS inactive, Ins promoter up 0.44, Redox H2O2 prof 0, Efa HMGR inh 3, p47phox inh 32* and Arbovirus anti 0.
`Cc1cccc2sc(N(CCCN(C)C)C(=O)c3nc4ccccc4s3)nc12` gave Autophagy HCS inactive, Ins promoter up 1.2, Redox H2O2 prof 0, Efa HMGR inh 1, p47phox inh -5 and Arbovirus anti 9.
For CCCCN1C(=O)C2(NNc3ccccc3O2)c2ccccc21 (centres undefined) the results were Autophagy HCS inactive, Redox H2O2 prof -2, Efa HMGR inh -6, p47phox inh -21 and Arbovirus anti -29.
For C/C(Cc1ccccc1)=N\NC(=O)CNC(=O)COc1cccc(C)c1 the results were Ins promoter up 0.56 and p47phox inh -4.
For CN(C(=O)Cc1c(C(=O)O)n(C)c2ccccc12)c1ccc(F)cc1 the results were Autophagy HCS inactive, Ins promoter up 0.54, Redox H2O2 prof -2, Efa HMGR inh -3, p47phox inh -10 and Arbovirus anti 6.
Screening COC(=O)c1ccc(C2c3c(n[nH]c3C)C(=O)N2c2ccc(C)cc2)cc1 (centres undefined) returned Ins promoter up 1.1, Redox H2O2 prof 0, Efa HMGR inh -4, p47phox inh -3 and Arbovirus anti 6.
For c1ccc(CSc2ccc(-c3cccnc3)nn2)nc1 the results were Autophagy HCS inactive, Ins promoter up -0.93, Redox H2O2 prof 0, Efa HMGR inh -8, p47phox inh 11 and Arbovirus anti 30*.
Screening CC(C)CCN(C(=S)NC(=O)C1CCCCC1)c1c(N)n(Cc2ccccc2)c(=O)[nH]c1=O returned Autophagy HCS inactive, Ins promoter up 1, Redox H2O2 prof -1, Efa HMGR inh -6, p47phox inh -3 and Arbovirus anti 32*.
Screening FC(F)Oc1ccc(NC(=S)N2CCc3ccccc32)cc1 returned Autophagy HCS inactive, Ins promoter up -0.31, Redox H2O2 prof 0, Efa HMGR inh -4, p47phox inh -6 and Arbovirus anti 11.
For O=C(NCc1ccccc1)C1CCCN1S(=O)(=O)c1cccc2cccnc12 (centres undefined) the results were Ins promoter up -0.33, Redox H2O2 prof -1, Efa HMGR inh -1, p47phox inh 47* and Arbovirus anti 2.
Cc1ccc(OCC(O)CN2C(=O)NC(C)(C)C2=O)cc1 (centres undefined) was read as Autophagy HCS inactive, Ins promoter up 0.34, Redox H2O2 prof 1, Efa HMGR inh 14*, p47phox inh -10 and Arbovirus anti 3.
Screening CN(C(=O)COC(=O)c1ccc([N+](=O)[O-])cc1N)c1ccccc1 returned Autophagy HCS inactive, Ins promoter up 0.17, Redox H2O2 prof -1, Efa HMGR inh -3, p47phox inh -5 and Arbovirus anti -3.
For Cn1/c(=N\NC(=O)c2ccccc2Cl)sc2ccccc21 the results were Autophagy HCS inactive, Ins promoter up -0.29, Redox H2O2 prof 0, Efa HMGR inh -4, p47phox inh -4 and Arbovirus anti 2.
Screening CCc1cc(=O)oc2cc3occ(-c4ccc(OC)c(F)c4)c3cc12 returned Autophagy HCS active, Ins promoter up -1, Redox H2O2 prof 0, Efa HMGR inh -6, p47phox inh 47* and Arbovirus anti -17.
CCOC(=O)c1cc(-c2ccccc2)n(CC(=O)O)c1C was read as Autophagy HCS active, Ins promoter up 0.28, Redox H2O2 prof -1, Efa HMGR inh -4, p47phox inh 15 and Arbovirus anti 4.
Screening Cc1ccc(/C=C2/NC(=O)N(Cc3ccccc3F)C2=O)s1 returned Autophagy HCS active, Ins promoter up 1.8, Redox H2O2 prof 0, Efa HMGR inh 0, p47phox inh -152 and Arbovirus anti 0.
For O=C(NC(Cc1ccccc1)C(=O)O)/C(=C/c1ccc(F)cc1)NC(=O)c1ccccc1 (centres undefined) the results were Autophagy HCS inactive, Ins promoter up -0.29, Redox H2O2 prof 0, Efa HMGR inh -2, p47phox inh 2 and Arbovirus anti -4.
`Cn1c(=O)c2c(nc(Oc3ccccn3)n2C)n(C)c1=O` gave Ins promoter up -0.24.
